Source: PubChem (National Center for Advancing Translational Sciences (NCATS))
FLuc inh-1: Firefly luciferase inhibition profiling of diverse chemical library using quantitative high-throughput screening; Luciferin 4-monooxygenase (Photinus pyralis), P08659; purified P. pyralis luciferase, luminescence, biochemical; Potency, µM (series often up to 115 µM), actives largely listed as inhibitors; 2.5% of 76,000 active; also: nearly all actives have a fitted effect of over 65% in size
Target sequence (P08659 whole entry, looked up): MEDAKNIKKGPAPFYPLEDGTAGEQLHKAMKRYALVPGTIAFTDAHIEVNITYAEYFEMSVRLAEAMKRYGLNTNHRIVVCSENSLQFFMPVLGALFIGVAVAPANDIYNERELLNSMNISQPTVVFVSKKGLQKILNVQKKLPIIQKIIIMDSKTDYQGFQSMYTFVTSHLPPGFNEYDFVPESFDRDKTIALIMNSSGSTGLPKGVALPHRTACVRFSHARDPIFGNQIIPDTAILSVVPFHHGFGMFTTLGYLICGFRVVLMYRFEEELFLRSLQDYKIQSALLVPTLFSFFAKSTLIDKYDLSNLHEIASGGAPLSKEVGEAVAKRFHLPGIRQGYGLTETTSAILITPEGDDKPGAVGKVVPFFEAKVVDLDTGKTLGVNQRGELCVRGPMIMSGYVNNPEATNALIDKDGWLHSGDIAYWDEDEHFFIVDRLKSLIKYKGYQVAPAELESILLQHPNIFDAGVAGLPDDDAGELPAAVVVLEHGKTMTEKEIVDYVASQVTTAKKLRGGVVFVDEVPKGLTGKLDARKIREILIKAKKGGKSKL
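FLuc 10nM, D-luciferin 10uM, ATP 10uM, Mg acetate 10mM, Tris acetate pH 7.5, Tween/BSA; cpd qHTS; enzyme added last; CCD luminescence.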
HEK cytotox: Cytotoxic Profiling in HEK 293 Cell Line of Diverse Libraries Using Quantitative High-Throughput Screening; 6.6% of 94,000 active; HEK 293 viability, ATP luminescence (CellTiter-Glo), 48-72 h; Potency, µM (titrated, usually from 115 µM), usual class: inhibitors; AID 1345083, 2018; also: nearly all actives have a fitted effect of over 60% in size
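HEK 293 cells seeded at 250 cells/well were exposed to compound for 48 or 72 hr at 37 degree Celsius. Viability taken as ATP content by CellTiter-Glo luminescence.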
NPR1 antag: Natriuretic polypeptide receptor (hNpr1) antagonism - Primary qHTS; HEK293 hNpr1 GloSensor cGMP, ANP-stimulated luminescence; Potency, µM (doses to about 46.3 µM), actives largely listed as inhibitors; 1.6% of 76,000 active; calls by dose curve; also: nearly all actives have a fitted effect of over 60% in size
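HEK293 cells stably expressing human Npr1 and cGMP GloSensor pGS-40F, loaded 2 h with 2% GloSensor reagent, given compound 30 min at room temperature. Luminescence read before and 20 min after 0.1 nM hNppA.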
3T3 cytotox: Cytotoxic Profiling in NIH 3T3 Cell Line of Diverse Libraries Using Quantitative High-Throughput Screening. AID 1345082, 2018. NIH 3T3 viability, CellTiter-Glo ATP luminescence, 48-72 h. 4.3% of 94,000 active. Potency, µM (titrated, usually from 96.7 µM), actives largely listed as inhibitors; also: nearly all actives have a fitted effect of over 55% in size
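Luminescent ATP readout (CellTiter-Glo, 10 min RT) after 48 or 72 hr compound exposure of NIH 3T3 cells seeded at 400 cells/well in 1536-well format; quantitative HTS.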
FLuc SDR no ATP: Firefly luciferase (FLuc-C-HiBiT) SDR gain of signal screen - without ATP. 7.8% of 1,300 active. Potency, µM (highest dose often 32.7 µM), usual class: activators. shares compounds with FLuc inh-1. Purified FLuc-C-HiBiT, Nano-Glo HiBiT luminescence, no ATP; also: nearly all actives have a fitted effect of over 55% in size
FLuc SDR ATP: Firefly luciferase (FLuc-C-HiBiT) SDR gain of signal screen - plus ATP. shares compounds with FLuc inh-1. purified FLuc-C-HiBiT + ATP, HiBiT complementation luminescence. Potency, µM (top dose mostly 32.7 µM), most hits filed as activators. 8.7% of 1,300 active. AID 1963319, 2024;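 also: signal reports ligand binding via conformational change of the enzyme rather than luciferase catalysis; nearly all actives have a fitted effect of over 55% in size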
FLuc inh-2: Firefly luciferase (FLuc-C-HiBiT) enzymatic inhibition screen - Functional assay. shares compounds with FLuc inh-1. purified FLuc-C-HiBiT enzyme, luciferin luminescence. 42% of 1,300 active. Potency, µM (highest dose often 32.7 µM), most hits filed as inhibitors. AID 1963320, 2024; also: nearly all actives have a fitted effect of over 70% in size
Each line names hits and unclear results; the compound was inactive in the other large screens (follow-up assays come after a bar, where shown). In the library only some 11% were active in any assay of this set; here they are far more common. Unless noted, calls follow the shape of the dose curve; as a rule, active = well fitted curve in the direction sought with a large enough effect; inconclusive = small, poorly fitted or top-dose-only effect, or another doubt; inactive = no such curve, though single readings can be large; an effect the other way counts as inactive or inconclusive.

COc1ccc(C(=O)Nc2noc3ccccc23)cc1	none (no result: FLuc inh-1, HEK cytotox, NPR1 antag, 3T3 cytotox) | FLuc SDR no ATP 9.89µM | FLuc SDR ATP 3.13µM | FLuc inh-2 0.881µM
O=C(NC(C(=O)N1CCCC1)C1CCN(C(=O)c2ccccc2)CC1)c1ccc(F)cc1 (stereo not given)	none
COc1cccc(C(=O)N2CCCN(c3cc(-c4ccc(Cl)cc4)[nH]n3)CC2)c1	HEK cytotox inconclusive, NPR1 antag inconclusive, 3T3 cytotox inconclusive
COc1cccc(-c2nc3cc(SC)ccc3cc2CN(C)Cc2ccno2)c1	HEK cytotox inconclusive, 3T3 cytotox inconclusive
Cc1ccc(OCc2nc(C3CN(C(=O)c4n[nH]c5ccccc45)C3)no2)cc1	FLuc inh-1 8.91µM, HEK cytotox inconclusive, NPR1 antag inconclusive, 3T3 cytotox 20µM | FLuc SDR no ATP inconclusive | FLuc SDR ATP inconclusive | FLuc inh-2 8.81µM
CCn1cc(S(=O)(=O)N2CCC(Oc3ccccc3-c3nc(C)no3)C2)cn1 (stereo not given)	none (no result: FLuc inh-1, NPR1 antag)
O=C(NCc1ccc(F)cc1F)c1cc2n(n1)CC(c1ccc3c(c1)OCO3)OC2 (stereo not given)	HEK cytotox inconclusive, 3T3 cytotox inconclusive
C=CCCC(=O)N1CCOc2c(O)cc(-c3nc4ccccc4s3)cc2C1	FLuc inh-1 inconclusive, HEK cytotox 50µM, 3T3 cytotox inconclusive | FLuc SDR no ATP inactive | FLuc SDR ATP inactive | FLuc inh-2 inactive
O=C(O)c1cccc(-c2noc(-c3ccccc3Cl)n2)c1	none (no result: FLuc inh-1, HEK cytotox, NPR1 antag, 3T3 cytotox) | FLuc SDR no ATP 2.8µM | FLuc SDR ATP 0.0062µM | FLuc inh-2 0.0035µM
O=C(CCC1CCN(C(=O)c2ccccc2F)CC1)NCCCc1ccccc1	HEK cytotox inconclusive
CCCc1noc(-c2nc(-c3ccccc3F)no2)n1	FLuc inh-1 5.62µM, NPR1 antag inconclusive | FLuc SDR no ATP inactive | FLuc SDR ATP inactive | FLuc inh-2 inconclusive
COC(=O)CNC(=O)c1cn2cc(-c3cccc(OC)c3)sc2n1	3T3 cytotox inconclusive (no result: FLuc inh-1, NPR1 antag)
CCNC(=O)N1CC(C(=O)N2CCCC(C(=O)OCC)C2)CC(c2ccc(F)c(C)c2)C1 (stereo not given)	3T3 cytotox inconclusive
COCC(=O)N1CCc2nc(C)nc(-c3ccc(OC)cc3)c2C1	none | FLuc SDR no ATP inactive | FLuc SDR ATP inactive | FLuc inh-2 inactive
O=C(NCc1ccccc1)c1nc2c(o1)CCN(Cc1c(F)cccc1F)CC2	3T3 cytotox inconclusive
O=C(c1ccc2c(c1)OCO2)N1CCC2(CC1)N(Cc1ccccc1)C(=O)CS2(=O)=O	none (no result: FLuc inh-1, NPR1 antag)
CC(C)CN1CCN(C(=O)c2ccc3c(c2)C(O)CCCCCN3C)CC1 (stereo not given)	HEK cytotox inconclusive
CN(C)c1cccc(-c2ncc3c(n2)OCCN(c2ccccc2)C3=O)c1	FLuc inh-1 1.6µM, HEK cytotox inconclusive, 3T3 cytotox inconclusive | FLuc SDR no ATP inconclusive | FLuc SDR ATP inconclusive | FLuc inh-2 13µM
c1ccc(-c2noc(-c3ccc(OC4CNC4)cc3)n2)cc1	FLuc inh-1 0.708µM, HEK cytotox 25.1µM, NPR1 antag 8.91µM, 3T3 cytotox 22.4µM | FLuc SDR no ATP inconclusive | FLuc SDR ATP inconclusive | FLuc inh-2 2.79µM
O=C(c1cccnc1)N1CCC2(CC1)CC(c1cccc(C(F)(F)F)c1)=NO2	HEK cytotox inconclusive (no result: FLuc inh-1, NPR1 antag)
O=C1N(c2cccc(F)c2)C(c2ccccc2)C12CCN(Cc1cccc(F)c1O)CC2 (stereo not given)	HEK cytotox inconclusive (no result: FLuc inh-1, NPR1 antag)
CNC(=O)[C@H]1C[C@]2(CCCCN(C)C2=O)N(C(=O)Cc2cccs2)[C@H]1c1ccccc1	3T3 cytotox inconclusive (no result: FLuc inh-1, NPR1 antag)
O=C(c1ccc2oc(-c3cccc(F)c3)nc2c1)N1CCCCC1CCO (stereo not given)	FLuc inh-1 14.1µM, HEK cytotox inconclusive, 3T3 cytotox inconclusive | FLuc SDR no ATP inactive | FLuc SDR ATP inactive | FLuc inh-2 inconclusive
COc1ccc(-c2cc(N3CCCC(NC(=O)c4ccc5ncccc5c4)C3)n[nH]2)cc1 (stereo not given)	FLuc inh-1 3.2µM, HEK cytotox inconclusive, 3T3 cytotox inconclusive | FLuc SDR no ATP inactive | FLuc SDR ATP inactive | FLuc inh-2 3.9µM
O=C(NCc1ccccc1Cl)c1ccc2oc(-c3ccccn3)nc2c1	HEK cytotox inconclusive (no result: FLuc inh-1, NPR1 antag)
Cc1cnc(CC2CCCN(C(=O)CCc3c[nH]c4ccccc34)C2)n1C(C)C (stereo not given)	FLuc inh-1 14.1µM, HEK cytotox inconclusive | FLuc SDR no ATP inactive | FLuc SDR ATP inactive | FLuc inh-2 inactive
COc1ccc(-c2cc(N3CCCC(NC(=O)c4ccc(OC)c(OC)c4)C3)n[nH]2)cc1 (stereo not given)	FLuc inh-1 3.16µM, HEK cytotox inconclusive, 3T3 cytotox inconclusive | FLuc SDR no ATP inconclusive | FLuc SDR ATP inconclusive | FLuc inh-2 3.94µM
COc1ccc(OC)c(-c2noc(Nc3cccc(F)c3)n2)c1	HEK cytotox inconclusive
O=C(O)c1cccc(-c2noc(-c3cccc(F)c3)n2)c1	none (no result: FLuc inh-1, HEK cytotox, NPR1 antag, 3T3 cytotox) | FLuc SDR no ATP inconclusive | FLuc SDR ATP 0.007µM | FLuc inh-2 0.007µM
COc1ccc(NC(=O)Nc2cccc(-c3ccc(N4CCOCC4)nn3)c2)cc1Cl	FLuc inh-1 0.63µM, HEK cytotox 22µM, NPR1 antag 13µM, 3T3 cytotox inconclusive | FLuc SDR no ATP inconclusive | FLuc SDR ATP inconclusive | FLuc inh-2 1.2µM
COCCCn1c(=O)c(C(=O)N2CCCC2)nc2cccnc21	none (no result: FLuc inh-1, NPR1 antag)
Cc1nsc(NC(=O)N2CCC(C(C)O)CC2)n1 (stereo not given)	FLuc inh-1 inconclusive
Cc1oc(C(O)c2ccccc2F)nc1C(=O)Nc1ccc(N2CCOCC2)cc1 (stereo not given)	FLuc inh-1 10µM, HEK cytotox inconclusive | FLuc SDR no ATP inconclusive | FLuc SDR ATP inconclusive | FLuc inh-2 16µM
COc1ccc(CCC(=O)N2C[C@@H](Oc3cccnc3)C[C@H]2C(=O)N2CCOCC2)cc1	none (no result: FLuc inh-1, NPR1 antag)
CN(C)C(=O)c1ccc(-c2cnc3[nH]cc(CC(=O)N4CCOCC4)c3c2)cc1	HEK cytotox inconclusive, 3T3 cytotox inconclusive
N#Cc1c(-n2ncnc2-c2ccccc2Cl)sc2c1CCCCC2	none (no result: FLuc inh-1, HEK cytotox, NPR1 antag, 3T3 cytotox) | FLuc SDR no ATP inactive | FLuc SDR ATP inconclusive | FLuc inh-2 2.2µM
CCN(CC1CCOCC1)C(=O)c1cccnc1SC/C=C/c1ccccc1	FLuc inh-1 11µM, HEK cytotox inconclusive | FLuc SDR no ATP inactive | FLuc SDR ATP inactive | FLuc inh-2 inconclusive
CNC(=O)c1cn2c(n1)CN(S(=O)(=O)c1cccc(OC)c1)CC2	none (no result: FLuc inh-1, NPR1 antag)
CCCC(O)CN1CCC(=O)N(CCOC)Cc2cc(F)ccc21 (stereo not given)	HEK cytotox inconclusive (no result: FLuc inh-1, NPR1 antag)
